The panel holds about 83,000 compounds, 20% with a hit somewhere; the sample as a whole holds those more often.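 Note: values are percent growth. 100 is the growth of untreated cells, values between 100 and 0 indicate rising inhibition; between -100 and 0 indicates cell death.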 Unmarked numbers belong to inactive results. The source made the active and inactive calls. Rule for the calls: active = growth percent below 10; inactive = the rest.

The subject of the first assay is TK-10 renal. Briefly: NCI-60 one-dose screen, 48 h (100 = growth as untreated, 0 = no growth, -100 = all killed). The conditions noted are these: 10 µM unless noted.
On to `CN1C(=O)N(C)C2C1NN=c1s/c(=C\c3ccc(Cl)cc3Cl)c(=O)n12` (stereo not drawn), for which the growth was 83.7%.
As for `COc1ccc2occ(C3=C(c4c[nH]c5ccccc45)C(=O)NC3=O)c2c1`, the growth is 81.5%.
Still for that read-out and setting: to `CCN1CCN(C(=S)SCC(=O)Nc2nc3ccc(C)cc3s2)CC1` belongs 111%; to `Cc1c(-c2csc(-n3nc(C(F)(F)F)cc3C(F)(F)F)n2)no[n+]1[O-]`, 118%.
`N#C/C(=C\c1c(-c2ccccc2)[nH]c2ccccc12)S(=O)(=O)c1ccccc1`: the growth is 69.4%.
On to `CC(=O)O[C@@H]1/C=C/C(=O)N[C@@H](C)CCC/C=C/[C@@H]2CCC[C@H]21`, for which the growth is 112%.
With `CN1C(=O)N(C)C2C1NN=c1s/c(=C\c3ccc([N+](=O)[O-])cc3)c(=O)n12` (stereo not drawn), the growth was 95.2%.
Regarding `O=C(N=Nc1c(O)[nH]c2ccccc12)c1oc2ccccc2c1CN1CCN(c2ccccc2)CC1`, the growth was -45.1% (active).
For the compound `COC(=O)/C(=C\c1c(-c2ccccc2)[nH]c2ccccc12)S(C)(=O)=O`, the growth is 67.2%.
The same measure, in the same setting: the result for `COc1ccccc1C1=C(Br)C(=O)c2nc(C)ccc2C1=O` reads 101%; that for `Cc1cccc2c(=O)c3c(sc12)c(N1CCNCC1)nc1ccccc13`, 86.3%; that for `CCN(CC)CCNC(=O)C(Cl)=C1C(Cl)=C(Cl)C(Cl)=C1Cl`, 59.4%.
Consider `N#CC(C#N)=Cc1c(-c2ccccc2)[nH]c2ccccc12`, for which the growth was 67.6%.
On to `C=CCN1C(=O)/C(=c2\sc3n(c2=O)NC2C(N=3)N(CC)C(=O)N2CC)c2ccccc21` (stereo not drawn), for which the growth was 101%.
`CC(C)Cn1c2c(c(=S)[nH]c1=O)CCC2`: the growth was 102%.
For the compound `COC(=O)/C(=C\c1c(C)[nH]c2ccccc12)S(=O)(=O)c1ccccc1`, the growth was 46.8%.
As for `CCCCN1CCN(c2ccc3nc(-c4ccc5nc(-c6ccc(C(F)(F)F)cc6)[nH]c5c4)[nH]c3c2)CC1`, the growth is -71.3% (active).
Consider `CN1C(=O)N(C)C2C1NN=c1s/c(=C\c3c[nH]c4ccccc34)c(=O)n12` (stereo not drawn), for which the growth was 86.4%.
With `Cc1ccc2c(n1)C(=O)C(Oc1ccc(Br)cc1)=CC2=O`, the growth is 103%.
On to `COc1cc(/C=C2\Oc3cc(OCCCN4CCCC4)ccc3C2=O)cc(OC)c1`, for which the growth is 101%.
`Cc1cccc(NC(=O)c2sc3nc4c(cc3c2N)CCCC4)c1C`: the growth was 65.4%.
Turning to `CCN1C(=O)N(CC)C2Nn3c(s/c(=C4\C(=O)N(C(C)C)c5ccccc54)c3=O)=NC21` (stereo not drawn), the growth is 86.6%.
With `O=C1/C=C/[C@@H](O)[C@@H]2C[C@@H](O)C[C@H]2/C=C/CCCCO1`, the growth is 32.1%.
`CCOC(=O)c1sc(-c2ccc(OS(=O)(=O)c3ccc(Br)s3)c(C=O)c2)nc1C`: the growth is -1.6% (active).
The same measure, in the same setting: to `CNCCNc1nc2ccccc2c2c(=O)c3cccc(C)c3sc12` belongs 41.7%; to `O=C(CN1C=NC2C(N3CCOCC3)=NC=NC21)c1ccc(Br)cc1` (stereo not drawn), 117%.
With `COc1ccc(OC)c(NC(=O)/C(C#N)=C/c2ccco2)c1`, the growth was 114%.
On to `CCN1C(=O)N(CC)C2C1NN=c1s/c(=C3\C(=O)N(CC(C)(C)C)c4ccccc43)c(=O)n12` (stereo not drawn), for which the growth is 84.3%.
Turning to `CCN1C(=O)N(c2ccccc2)C2NN=c3s/c(=C4\C(=O)N(C(C)C)c5ccccc54)c(=O)n3C21` (stereo not drawn), the growth was 74.9%.
Turning to `COc1ccc(C2=C(c3cccc(OC)c3)C(=O)c3ccc(C)nc3C2=O)cc1`, the growth was 93.8%.
As for `CN1C(=O)N(C)C2Nn3c(s/c(=C\c4ccc(Cl)cc4Cl)c3=O)=NC21` (stereo not drawn), the growth was 117%.
Turning to `COc1cccc(C(=O)Cn2cc(/C=C(\C#N)S(=O)(=O)c3ccccc3)c3ccccc32)c1`, the growth is 106%.
For `CCCN1C(=O)N(CCC)C2C1NN=c1s/c(=C3\C(=O)N(C(C)C)c4ccccc43)c(=O)n12` (stereo not drawn), the growth is 78.9%.
With `N#C/C(=C\c1c(-c2ccccc2)[nH]c2ccccc12)C(=O)c1ccccc1`, the growth is 74.5%.
Regarding `COC(=O)/C(CCC=C(C)C)=C1\[C@@H](OC(C)=O)C[C@@]2(C)[C@H]1CC(=O)[C@H]1[C@@]3(C)CC[C@H](NCc4ccccc4)[C@@H](C)[C@@H]3CC[C@@]12C`, the growth was 111%.
Consider `O=C1C(=O)c2c(ccc3ccccc23)-c2ccccc21`, for which the growth is 14.7%.
In the case of `CCOC(=O)c1ccc(N=Cc2sc(=O)[nH]c2O)cc1`, the growth was 98.4%.
Consider `COC(=O)c1c2c(c(C)[n+]([O-])c1C)C(=O)C(NCc1ccc(Br)cc1)=CC2=O`, for which the growth was 84.4%.
As for `COc1ccc2[nH]c(O)c(N=NC(=O)c3oc4ccccc4c3C)c2c1`, the growth is -64% (active).

A further assay concerns ACHN renal. Described as above. The conditions noted are these: 10 µM unless noted.
Regarding `CN1C(=O)N(C)C2C1NN=c1s/c(=C\c3ccc(Cl)cc3Cl)c(=O)n12` (stereo not drawn), the growth is 29%.
As to `COc1ccc2occ(C3=C(c4c[nH]c5ccccc45)C(=O)NC3=O)c2c1`, the growth was 70.2%.
`CCN1CCN(C(=S)SCC(=O)Nc2nc3ccc(C)cc3s2)CC1`: the growth was 103%.
Regarding `Cc1c(-c2csc(-n3nc(C(F)(F)F)cc3C(F)(F)F)n2)no[n+]1[O-]`, the growth was 107%.
`N#C/C(=C\c1c(-c2ccccc2)[nH]c2ccccc12)S(=O)(=O)c1ccccc1`: the growth is 59.4%.
On to `CC(=O)O[C@@H]1/C=C/C(=O)N[C@@H](C)CCC/C=C/[C@@H]2CCC[C@H]21`, for which the growth is 112%.
For the compound `CN1C(=O)N(C)C2C1NN=c1s/c(=C\c3ccc([N+](=O)[O-])cc3)c(=O)n12` (stereo not drawn), the growth was 53.6%.
With `O=C(N=Nc1c(O)[nH]c2ccccc12)c1oc2ccccc2c1CN1CCN(c2ccccc2)CC1`, the growth was -85.2% (active).
Still for that read-out and setting: the result for `COC(=O)/C(=C\c1c(-c2ccccc2)[nH]c2ccccc12)S(C)(=O)=O` reads 56.8%.
With `COc1ccccc1C1=C(Br)C(=O)c2nc(C)ccc2C1=O`, the growth was 19.9%.
As for `Cc1cccc2c(=O)c3c(sc12)c(N1CCNCC1)nc1ccccc13`, the growth is 46%.
Still for that read-out and setting: the result for `CCN(CC)CCNC(=O)C(Cl)=C1C(Cl)=C(Cl)C(Cl)=C1Cl` reads 48.6%; that for `N#CC(C#N)=Cc1c(-c2ccccc2)[nH]c2ccccc12`, 65.5%.
In the case of `C=CCN1C(=O)/C(=c2\sc3n(c2=O)NC2C(N=3)N(CC)C(=O)N2CC)c2ccccc21` (stereo not drawn), the growth is 52.9%.
With `CC(C)Cn1c2c(c(=S)[nH]c1=O)CCC2`, the growth was 103%.
For the compound `COC(=O)/C(=C\c1c(C)[nH]c2ccccc12)S(=O)(=O)c1ccccc1`, the growth was 49.1%.
For the compound `CCCCN1CCN(c2ccc3nc(-c4ccc5nc(-c6ccc(C(F)(F)F)cc6)[nH]c5c4)[nH]c3c2)CC1`, the growth was -99.5% (active).
Take `CN1C(=O)N(C)C2C1NN=c1s/c(=C\c3c[nH]c4ccccc34)c(=O)n12` (stereo not drawn): the growth was 32.5%.
On the same count and under the same terms, the result for `Cc1ccc2c(n1)C(=O)C(Oc1ccc(Br)cc1)=CC2=O` reads 7.34% (active); that for `COc1cc(/C=C2\Oc3cc(OCCCN4CCCC4)ccc3C2=O)cc(OC)c1`, -45.4% (active).
Regarding `Cc1cccc(NC(=O)c2sc3nc4c(cc3c2N)CCCC4)c1C`, the growth is 41.3%.
Take `CCN1C(=O)N(CC)C2Nn3c(s/c(=C4\C(=O)N(C(C)C)c5ccccc54)c3=O)=NC21` (stereo not drawn): the growth is 43.1%.
Turning to `O=C1/C=C/[C@@H](O)[C@@H]2C[C@@H](O)C[C@H]2/C=C/CCCCO1`, the growth is 17.9%.
For the compound `CCOC(=O)c1sc(-c2ccc(OS(=O)(=O)c3ccc(Br)s3)c(C=O)c2)nc1C`, the growth is 7.37% (active).
On the same count and under the same terms, to `CNCCNc1nc2ccccc2c2c(=O)c3cccc(C)c3sc12` belongs -29.9% (active); to `O=C(CN1C=NC2C(N3CCOCC3)=NC=NC21)c1ccc(Br)cc1` (stereo not drawn), 103%; to `COc1ccc(OC)c(NC(=O)/C(C#N)=C/c2ccco2)c1`, 93.6%.
`CCN1C(=O)N(CC)C2C1NN=c1s/c(=C3\C(=O)N(CC(C)(C)C)c4ccccc43)c(=O)n12` (stereo not drawn): the growth is 40.7%.
Turning to `CCN1C(=O)N(c2ccccc2)C2NN=c3s/c(=C4\C(=O)N(C(C)C)c5ccccc54)c(=O)n3C21` (stereo not drawn), the growth is 37.1%.
On the same count and under the same terms, the result for `COc1ccc(C2=C(c3cccc(OC)c3)C(=O)c3ccc(C)nc3C2=O)cc1` reads 33.6%; that for `CN1C(=O)N(C)C2Nn3c(s/c(=C\c4ccc(Cl)cc4Cl)c3=O)=NC21` (stereo not drawn), 56.6%.
Take `COc1cccc(C(=O)Cn2cc(/C=C(\C#N)S(=O)(=O)c3ccccc3)c3ccccc32)c1`: the growth was 111%.
In the case of `CCCN1C(=O)N(CCC)C2C1NN=c1s/c(=C3\C(=O)N(C(C)C)c4ccccc43)c(=O)n12` (stereo not drawn), the growth was 23.4%.
For the compound `N#C/C(=C\c1c(-c2ccccc2)[nH]c2ccccc12)C(=O)c1ccccc1`, the growth is 65.9%.
The same measure, in the same setting: to `COC(=O)/C(CCC=C(C)C)=C1\[C@@H](OC(C)=O)C[C@@]2(C)[C@H]1CC(=O)[C@H]1[C@@]3(C)CC[C@H](NCc4ccccc4)[C@@H](C)[C@@H]3CC[C@@]12C` belongs 99.3%; to `O=C1C(=O)c2c(ccc3ccccc23)-c2ccccc21`, 1.97% (active); to `CCOC(=O)c1ccc(N=Cc2sc(=O)[nH]c2O)cc1`, 90.3%.
On the same count and under the same terms, the result for `COC(=O)c1c2c(c(C)[n+]([O-])c1C)C(=O)C(NCc1ccc(Br)cc1)=CC2=O` reads 32.6%.
For `COc1ccc2[nH]c(O)c(N=NC(=O)c3oc4ccccc4c3C)c2c1`, the growth is -50.9% (active).

These data come from PubChem BioAssay (NCI).
